Results filed as inconclusive are left out. Values without a mark were called inactive. The source made the active and inactive calls. The call rests on the fitted dose curve; in most records, active means well fitted cell-killing curve with a large enough effect in the repeat runs; inconclusive means weak or mixed curves, or effect the other way; inactive means flat fitted curve, though single readings scatter.
assay: cAMP Responsive Elements (CRE) small molecule antagonists, cell-based qHTS assay: qHTS cell viability counter screen (AID 2060913); settings: CRE-bla HEK293T viability, CellTiter-Glo luminescence, 5 h; series mostly up to 92.4 µM; viability change, negative = cytotoxic: at the top concentration; further: nearly all actives have a fitted effect of over 40% in size
Text: U.S. Tox21 Program National Center for Advancing Translational Sciences [NCATS] Division of Preclinical Innovation [DPI] U.S. Environmental Protection Agency [EPA] National Institutes of Environmental Health Sciences [NIEHS] National Toxicology Program [NTP] U.S. Food and Drug Administration [FDA] Tox21 Assay Overview: CREB (cyclic-AMP Responsive Element Binding Protein) is a cellular transcription factor. It binds to certain DNA sequences called cAMP Responsive Elements (CRE) and regulates the transcription of the genes. […] This cell line can be used to find agonists/antagonists of the cyclic AMP signaling pathway. The activation of the report gene under culture conditions can be detected by fluorescence intensity. This cell line has been used to screen the Tox21 10K compound library to identify agonists that induce oxidative stress. The cytotoxicity of the Tox21 compound library against the CRE-bla cell line was tested in parallel by measuring the cell viability using CellTiter-Glo assay (Promega, Madison, WI) in the same wells.
Tox21 Assay Protocol Summary: CRE-bla Hek 293T cells were suspended in assay medium (DMEM containing 10% dialyzed FBS, 0.1 mM NEAA, 1 mM sodium pyruvate and 25 mM HEPES) and dispensed at 2,000 cells/4 uL /well into 1536-well black wall/clear bottom plates using a Multidrop Combi (ThermoFisher Scientific, Waltham, MA) dispenser. After the assay plates were incubated at 37 C/5% CO2 for 18 hrs, 23 nL of compounds dissolved in DMSO, positive controls or DMSO only was transferred to the assay plate by a pintool workstation (Kalypsys, San Diego, CA), followed by addition of 1 uL of 1.25uM NKH477 (0.25 uM as final concentration) in assay medium using a Flying Reagent Dispenser (Aurora Discovery, San Diego, CA). The plates were incubated at 37 C and 5% CO2 for 3 hrs. Then 1 uL of LiveBLAzer B/G FRET substrate (Invitrogen, Carlsbad, CA) was added to each well using Bioraptr Flying Reagent Dispenser (FRD, Aurora Discovery, San Diego, CA). The plates were incubated at room temperature for 2 h, then fluorescence intensities were measured using an Envision plate reader (PerkinElmer, Shelton, CT) at Excitation 405nm, Emission 460nm and 530nm. The % activity was determined from the ratio of 460nm/530nm. For cell viability readout that measures cytotoxicity, 4 uL /well of CellTiter-Glo reagent was added into the assay plates using Bioraptr FRD. After 30 min incubation at room temperature, the luminescence intensity in the assay plates was measured using a ViewLux (PerkinElmer, Shelton, CT) plate reader.
On the % scale 0 is the no-effect control and ±100 the full control effect.

Row | Structure (SMILES) | viability change, negative = cytotoxic | Potency
1 | NC(=O)c1c(Cl)cccc1Cl | 0.125% | 
2 | COC(=O)c1ccccc1Cl | 0.195% | 
3 | C=CCNCC=C |  | inactive
4 | Oc1ccc(C2CNCCc3c2cc(O)c(O)c3Cl)cc1 (stereo not given) | 6.43% [at 42.5 µM] | 
5 | Cc1cc(O)cc2c1O[C@](C)(CCC[C@H](C)CCC[C@H](C)CCCC(C)C)CC2 | 0.206% [at 42.5 µM] | 
6 | CCCCOCCOC(=O)CCCCCCCCC(=O)OCCOCCCC | 0.95% | 
7 | O=C(CN1CCN(Cc2ccc3c(c2)OCO3)CC1)N1c2ccccc2Sc2ccccc21 | 2.38% [at 42.5 µM] | 
8 | CCC(CO)(CO)[N+](=O)[O-] | 1.96% | 
9 | CCOC(=O)C(C)Oc1ccc(Oc2nc3ccc(Cl)cc3o2)cc1 (stereo not given) | 1.21% | 
10 | CCCCCO | 0.772% | 
11 | CO[C@H]1C=CO[C@@]2(C)Oc3c(C)c(O)c4c(O)c(c5c(c4c3C2=O)=NC2(CCN(CC(C)C)CC2)N=5)NC(=O)/C(C)=C\C=C/[C@H](C)[C@H](O)[C@@H](C)[C@@H](O)[C@@H](C)[C@H](OC(C)=O)[C@@H]1C | 0.529% | 
12 | NC(=O)c1ccccc1[N+](=O)[O-] | -0.125% | 
13 | CC(C)(C)NSc1nc2ccccc2s1 | 0.107% | 
14 | OCC1CC2CC1C1CCC(CO)C21 (stereo not given) | 5.24% | 
15 | O=C1C(N(CO)C(=O)NCO)N(CO)C(=O)N1CO (stereo not given) |  | inactive
16 | NC1CCCCC1 |  | inactive
17 | CCOC(=O)C(C)C(C)=O (stereo not given) | -7.86% | 
18 | CC(Cl)C(Cl)Cl (stereo not given) | -14.7% | 
19 | CC(C)C1CCC(O)CC1 (stereo not given) | -3.47% | 
20 | COc1ccc([N+](=O)[O-])cc1N |  | inactive

Row | Structure (SMILES) | viability change, negative = cytotoxic | Potency
21 | O=C1[C@H]2CCCC[C@H]2C(=O)N1CCCCN1CCN(c2nsc3ccccc23)CC1 | -0.56% [at 42.5 µM] | 
22 | O=C(Cl)c1c(Cl)c(Cl)c(C(=O)Cl)c(Cl)c1Cl |  | inactive
23 | Cn1cc(S(C)=O)c(=O)c2ccc(F)cc21 (stereo not given) | 2.55% [at 42.5 µM] | 
24 | Nc1c(Cl)cc(Cl)cc1[N+](=O)[O-] | -11.4% | 
25 | OCC1CCC(CO)CC1 (stereo not given) | 9.84% | 
26 | C=CCN(CC=C)CC=C | -3.29% | 
27 | CCCCCC1CCCC(=O)O1 (stereo not given) | -2.52% | 
28 | CC(=O)OCC(=O)[C@@]1(O)CCC2C3CCC4=CC(=O)CC[C@]4(C)C3[C@@H](O)C[C@@]21C (stereo not given in full) | -1.05% [at 42.5 µM] | 
29 | CC1CCc2c(N3CCC(O)CC3)c(F)cc3c(=O)c(C(=O)O)cn1c23 (stereo not given) | 4.01% [at 42.5 µM] | 
30 | CC(=O)[C@@]1(O)CC[C@H]2[C@@H]3C[C@H](C)C4=CC(=O)C=C[C@]4(C)[C@@]3(F)[C@@H](O)C[C@@]21C |  | inactive
31 | O=C1NC(=O)C2CC=CCC12 (stereo not given) | -4.8% | 
32 | C=C(C)C(=O)O |  | inactive
33 | O=[N+]([O-])c1cc(C(F)(F)F)ccc1Cl |  | inactive
34 | CC(C(=O)O)c1ccc2c(c1)[nH]c1ccc(Cl)cc12 (stereo not given) | -4.26% [at 42.5 µM] | 
35 | COc1cc(C(C)=O)ccc1OCCCN1CCC(c2noc3cc(F)ccc23)CC1 | -0.561% [at 42.5 µM] | 
36 | CC(CN(C)C)CN1c2ccccc2CCc2ccccc21 (stereo not given) | -4.35% [at 42.5 µM] | 
37 | CCCC(=O)OCCc1ccccc1 | 9.5% | 
38 | CCOC(=O)c1ccccc1C(=C1C=C(Br)C(=O)C(Br)=C1)c1cc(Br)c(O)c(Br)c1 | 1.77% [at 42.5 µM] | 
39 | CC(=O)C1=C(C)[C@@H]2C[C@@]3(C1)[C@H](C)CC[C@H]3C2(C)C |  | inactive
40 | CC(=O)c1sc(C)nc1C | 4.21% | 
